Data as given in PubChem BioAssay.
Activity calls are given as the source filed them.

What was measured:
[1] = small molecules captured by biotinylated probe aFSTL3 – biochemical, small-molecule microarray, fluorescence 635/667, stem cell growth factor project, primary screen (AID 1064); conditions: higher = more signal;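 note: measures binding of the biotinylated anti-FSTL3 antibody to printed compounds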
[2] = binders from COS7 lysate, DM2A8 probe, primary screen, torsin A project, cell lysate, small-molecule microarray, fluorescence 635/667 (AID 1065); conditions: higher = more signal, COS7 lysate expressing mutant human TOR1A
[3] = small molecules captured by biotinylated probe aFGF2 – biochemical, small-molecule microarray, fluorescence 635/667, stem cell growth factor project, primary screen (AID 1067); conditions: higher = more signal;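 note: measures binding of biotinylated aFGF2 protein to printed compounds on slides; z-score merges feature fluorescence and signal-to-noise across triplicate slides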
[4] = small molecules captured by biotinylated probe aFGF10 – biochemical, small-molecule microarray, fluorescence 635/667, stem cell growth factor project, primary screen (AID 1071); conditions: higher = more signal;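 note: score merges 667 nm spot intensity and signal to noise from triplicate slides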
[5] = molecular target: Neurogenic locus notch homolog protein 2 (Homo sapiens) (UniProt Q04721); assay: small molecules binding Notch2 protein – biochemical, small-molecule microarray, 635 nm fluorescence, stem cell growth factors, primary screen (AID 1073); conditions: higher = more signal
Chain of Neurogenic locus notch homolog protein 2 (Homo sapiens) (Q04721 whole entry, looked up, canonical isoform): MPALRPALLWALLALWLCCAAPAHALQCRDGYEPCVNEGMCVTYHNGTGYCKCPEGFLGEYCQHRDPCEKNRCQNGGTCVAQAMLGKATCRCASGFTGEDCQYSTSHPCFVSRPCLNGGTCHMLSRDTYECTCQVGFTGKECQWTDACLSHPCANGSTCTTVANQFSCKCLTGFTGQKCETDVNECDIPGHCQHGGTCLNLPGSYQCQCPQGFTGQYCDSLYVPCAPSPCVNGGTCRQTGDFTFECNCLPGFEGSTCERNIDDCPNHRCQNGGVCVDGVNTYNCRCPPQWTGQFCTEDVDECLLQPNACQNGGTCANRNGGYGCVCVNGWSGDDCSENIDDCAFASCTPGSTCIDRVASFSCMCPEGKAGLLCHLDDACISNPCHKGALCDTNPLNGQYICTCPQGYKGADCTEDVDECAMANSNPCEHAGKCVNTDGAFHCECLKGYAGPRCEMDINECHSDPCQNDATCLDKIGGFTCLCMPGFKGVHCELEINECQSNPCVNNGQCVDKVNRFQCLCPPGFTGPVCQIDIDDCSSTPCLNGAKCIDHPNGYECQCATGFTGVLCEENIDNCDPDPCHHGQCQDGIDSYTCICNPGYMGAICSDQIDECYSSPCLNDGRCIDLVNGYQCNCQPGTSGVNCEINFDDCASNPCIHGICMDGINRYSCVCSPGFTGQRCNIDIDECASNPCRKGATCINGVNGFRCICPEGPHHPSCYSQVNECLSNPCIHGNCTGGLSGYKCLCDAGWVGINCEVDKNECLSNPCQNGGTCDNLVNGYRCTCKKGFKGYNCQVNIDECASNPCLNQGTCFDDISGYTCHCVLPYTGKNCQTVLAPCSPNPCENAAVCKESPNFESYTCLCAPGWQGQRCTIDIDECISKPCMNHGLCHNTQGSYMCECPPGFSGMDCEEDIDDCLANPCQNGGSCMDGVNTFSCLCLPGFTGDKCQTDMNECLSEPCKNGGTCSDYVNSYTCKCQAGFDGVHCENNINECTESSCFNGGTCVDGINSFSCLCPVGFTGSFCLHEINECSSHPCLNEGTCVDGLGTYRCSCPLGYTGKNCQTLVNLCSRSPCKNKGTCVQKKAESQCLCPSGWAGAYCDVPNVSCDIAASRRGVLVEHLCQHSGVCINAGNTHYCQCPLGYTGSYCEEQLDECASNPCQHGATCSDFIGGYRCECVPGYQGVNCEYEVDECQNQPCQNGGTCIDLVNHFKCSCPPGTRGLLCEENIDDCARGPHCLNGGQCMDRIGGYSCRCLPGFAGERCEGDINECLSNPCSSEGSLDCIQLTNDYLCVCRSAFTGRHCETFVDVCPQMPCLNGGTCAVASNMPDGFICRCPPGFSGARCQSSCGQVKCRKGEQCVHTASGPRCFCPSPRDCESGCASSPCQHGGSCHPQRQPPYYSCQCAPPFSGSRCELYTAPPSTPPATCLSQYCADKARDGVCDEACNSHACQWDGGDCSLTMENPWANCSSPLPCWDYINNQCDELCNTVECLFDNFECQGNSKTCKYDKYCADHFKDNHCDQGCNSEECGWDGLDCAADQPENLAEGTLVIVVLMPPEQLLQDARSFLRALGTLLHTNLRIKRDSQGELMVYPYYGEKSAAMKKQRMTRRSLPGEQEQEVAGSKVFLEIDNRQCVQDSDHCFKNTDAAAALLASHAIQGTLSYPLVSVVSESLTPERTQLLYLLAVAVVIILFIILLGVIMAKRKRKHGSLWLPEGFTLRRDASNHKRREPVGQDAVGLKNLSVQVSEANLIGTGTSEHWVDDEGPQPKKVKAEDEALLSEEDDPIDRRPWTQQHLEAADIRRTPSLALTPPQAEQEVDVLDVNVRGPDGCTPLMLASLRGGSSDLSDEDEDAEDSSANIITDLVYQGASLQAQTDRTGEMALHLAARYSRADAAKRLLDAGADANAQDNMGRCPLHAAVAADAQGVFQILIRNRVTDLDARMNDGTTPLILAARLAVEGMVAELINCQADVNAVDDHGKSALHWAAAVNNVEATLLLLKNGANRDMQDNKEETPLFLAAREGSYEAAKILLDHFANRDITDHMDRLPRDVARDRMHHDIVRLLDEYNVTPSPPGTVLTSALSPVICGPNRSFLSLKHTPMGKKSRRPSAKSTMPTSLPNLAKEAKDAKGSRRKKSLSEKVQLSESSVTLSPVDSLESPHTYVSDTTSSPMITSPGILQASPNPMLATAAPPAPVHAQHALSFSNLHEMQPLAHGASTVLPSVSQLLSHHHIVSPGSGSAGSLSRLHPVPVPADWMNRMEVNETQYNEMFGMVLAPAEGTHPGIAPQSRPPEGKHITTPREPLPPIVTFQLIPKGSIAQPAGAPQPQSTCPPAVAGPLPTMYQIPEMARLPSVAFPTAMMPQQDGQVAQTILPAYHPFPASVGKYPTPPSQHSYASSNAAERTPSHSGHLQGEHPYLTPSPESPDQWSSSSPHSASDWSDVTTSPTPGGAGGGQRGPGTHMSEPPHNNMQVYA

[6] = molecular target: Pro-neuregulin-1, membrane-bound isoform (Homo sapiens) (UniProt Q02297); assay: small molecules binding neuregulin-1 protein – biochemical, small-molecule microarray, fluorescence 635/667, psychiatric disease protein project, primary screen (AID 1075); conditions: NRG1 binding, 635 nm fluorescence, higher = more signal;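 note: score combines 667 nm spot fluorescence with signal to noise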
Chain of Pro-neuregulin-1, membrane-bound isoform (Homo sapiens) (Q02297 whole entry, looked up, the tested form may be a part, canonical isoform): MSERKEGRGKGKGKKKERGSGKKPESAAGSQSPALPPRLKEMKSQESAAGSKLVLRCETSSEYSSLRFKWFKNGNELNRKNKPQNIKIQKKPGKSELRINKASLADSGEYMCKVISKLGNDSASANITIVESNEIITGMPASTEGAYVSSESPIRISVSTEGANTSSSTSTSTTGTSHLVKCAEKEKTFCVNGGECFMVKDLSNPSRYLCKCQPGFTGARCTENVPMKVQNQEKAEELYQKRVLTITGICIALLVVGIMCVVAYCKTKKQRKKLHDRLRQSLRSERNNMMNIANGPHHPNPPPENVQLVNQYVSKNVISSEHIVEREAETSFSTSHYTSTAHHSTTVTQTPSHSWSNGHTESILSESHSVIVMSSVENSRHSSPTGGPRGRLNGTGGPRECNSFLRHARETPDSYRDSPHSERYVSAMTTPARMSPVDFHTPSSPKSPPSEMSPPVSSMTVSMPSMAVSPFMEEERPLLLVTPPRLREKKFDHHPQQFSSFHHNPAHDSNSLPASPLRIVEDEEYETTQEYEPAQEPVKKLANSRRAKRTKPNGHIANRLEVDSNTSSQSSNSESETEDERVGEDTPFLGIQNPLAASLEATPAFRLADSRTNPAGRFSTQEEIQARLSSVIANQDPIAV

[7] = test system: Neuregulin-1 EGF-like domain; assay: small molecules binding NRG1 EGF domain – biochemical, small-molecule microarray, 635 nm fluorescence, primary screen (AID 1081); conditions: higher = more signal;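 note: binding of the protein to compounds printed on small-molecule microarray slides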
[8] = FRG1 expression reporter modulators in myotubes – cell-based, C2C12 myotubes, firefly/Renilla luciferase, luminescence, FRG1 inhibition for FSHD, primary screen (AID 1084); conditions: FRG1 promoter luciferase, higher = more signal, called active from +8 up or from −8 down
[9] = small molecules captured by biotinylated probe aFST – biochemical, small-molecule microarray, fluorescence 635/667, stem cell growth factor project, primary screen (AID 1086); conditions: higher = more signal;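 note: score merges 667 nm fluorescence with signal-to-noise of each printed compound spot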
[10] = binders of probe aHhip on microarray, primary screen, stem cell growth factor project, biochemical, small-molecule microarray, fluorescence 635/667 (AID 1087); conditions: higher = more signal;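 note: score merges spot fluorescence at 667nm with spot signal to noise ratio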

| SMILES | composite z-score [1] | composite z-score [2] | composite z-score [3] | composite z-score [4] | composite z-score [5] | composite z-score [6] | composite z-score [7] | z-score [8] | composite z-score [9] | composite z-score [10] |
| --- | --- | --- | --- | --- | --- | --- | --- | --- | --- | --- |
| CCOC(=O)C[C@H]1[C@H](OC(=O)c2cc3ccccc3oc2=O)[C@@H](NC(=O)c2ccc(-c3ccccc3)cc2)c2cc(OCCCO)ccc2N1C(=O)Cc1ccc(OC)cc1 | -0.428 | 0.0922 | -0.0667 | 0.67 | 0.992 | 0.178 | 1.18 | 0.228 (inactive) | 0.494 | -0.132 |
| COC(=O)C1=CC(c2ccc(CO)cc2)=CC(C2CC2)N(Cc2cc3c(cc2Br)OCO3)C=C1C(=O)OC (stereo not given) | 0.131 | 1.64 | 0.214 | 1.25 | 1.66 | 1.97 | 1.15 | -2.56 (inactive) | 0.559 | 0.0278 |
| O=C1O[C@@H](c2ccccc2)[C@@H](c2ccccc2)N2[C@@H](c3ccccc3OCCO)[C@]3(C(=O)Nc4ccc(C#CC5(O)CCCCCC5)cc43)[C@@H](C(=O)N3CCCCCCC3)[C@H]12 | 4.04 | 2.44 | 1.08 | 1.47 | 1.89 | 2.67 | 1.4 | -1.05 (inactive) | 3.81 | 3.97 |
| CCOC(=O)C1=C[C@@H](C(C)(C)C)N(S(=O)(=O)c2ccc(C)cc2)[C@H]1c1ccc(OC)cc1 | -0.491 | -0.103 | 0.0111 | 0.726 | 1.56 | 0.348 | 1.19 | -3.35 (inactive) | 0.525 | -0.212 |
| COC(=O)[C@@]1(Cc2ccc(F)cc2)[C@H]2c3cc(C(=O)N(C)C)n(Cc4ccc(C(F)(F)F)nc4)c3C[C@H]2CN1C(=O)c1ccccc1 | 1.5 | 0.474 | 0.0642 | 0.69 | 1.74 | 2.03 | 1.18 | -0.909 (inactive) | 1.97 | 0.264 |
| C[N+](C)(C)CCCC[C@@H]1NC(=O)[C@H]2C[C@@H](C(=O)NCCCCCN)[C@@H](c3ccc(O)cc3)N2C1=O | 0.0912 | 1.95 | -0.0593 | 0.873 | 0.717 | 1.79 | 1.21 | -0.0231 (inactive) | 1.2 | 0.0722 |
| COC(=O)C(CC#Cc1ccc2c(c1)[C@]1(C(=O)N2)[C@H](c2ccccc2OCCO)N2[C@H](c3ccccc3)[C@H](c3ccccc3)OC(=O)[C@H]2[C@@H]1C(=O)N1CCN(c2ncccn2)CC1)C(=O)OC | -0.35 | 0.474 | -0.0937 | 0.431 | 0.852 | 1.31 | 1.13 | -1.46 (inactive) | 0.255 | -0.11 |
| C=C(COC)C(=O)CC[C@H](OC(C)=O)c1ccc(CO)o1 | -0.374 | 0.275 | -0.148 | 0.265 | -0.0537 | 0.0866 | 0.0976 | -0.28 (inactive) | -0.225 | -0.132 |
| COCCOC(=O)N1C(=O)[C@@]2(c3cc(C#CCNC(N)=O)ccc31)[C@H](C(=O)N1CCN(c3ncccn3)CC1)[C@H]1C(=O)O[C@H](c3ccccc3)[C@H](c3ccccc3)N1[C@@H]2c1ccc(O)cc1 | -1.35 | 0.0122 | -0.282 | -0.129 | -1.15 | -0.37 | -0.475 | -1.04 (inactive) | -0.874 | -0.769 |
| COc1ccc(C(O)C2C=CC3C(=O)N(C)C(=O)C3N2Nc2ccccc2)cc1 (stereo not given) | 0.402 | 0.467 | 0.042 | 0.701 | 1.7 | 2.03 | 1.27 | 1.71 (inactive) | 0.791 | -0.271 |
| C=C1C(=O)C=C2CN(C(=O)c3ccccc3)[C@@](Cc3ccc(F)cc3)(C(=O)OC)[C@@H]12 | 0.891 | -0.595 | 0.25 | 1.12 | 1.71 | 1.89 | 1.09 | 4.89 (inactive) | 1.87 | -0.129 |
